These results are taken from PubChem BioAssay (NCI).

About 83,000 compounds went through this panel and 20% of them were active in at least one assay; those are over-represented in the sample as a whole.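 Results are percent growth after 48 hours of single-concentration exposure. 100 means growth as in untreated cells, lower positive values show inhibition; negative values down to -100 show cell death.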 The source made the active and inactive calls. Rule for the calls: active = growth percent below 10; inactive = the rest.

This assay concerns UACC-257 melanoma. Nature of the assay: NCI-60 one-dose screen, 48 h (100 = growth as untreated, 0 = no growth, -100 = all killed). To be noted: 10 µM unless noted.
For `O=C(NCc1ccco1)C1CCN(S(=O)(=O)c2ccc(Cl)cc2)CC1`, the growth was 86.5% (inactive).
The value for `C(=C\c1ccccc1)/CN1CCN(C(c2ccccc2)c2ccccc2)CC1` was 92.1% (inactive); that for `O=C(Nc1nc2ccccc2[nH]1)C(=O)Nc1nc2ccccc2[nH]1` was 101% (inactive).
For `Brc1ccccc1Nc1ccc2nnc(-c3ccncc3)n2n1` the value was 106% (inactive); for `COC(=O)[C@@H]1CCCN1C(=O)[C@@H]1CCCN1C(=O)[C@@H](Cc1c[nH]c2ccccc12)NC(=S)Nc1cc(C(F)(F)F)cc(C(F)(F)F)c1`, 72.3% (inactive); for `COc1ccc(C2OCC(C)(C)CO2)cc1OC`, 87.5% (inactive).
For `Cc1nc(NC(=O)COc2cccc(/C=C3\COc4ccccc4C3=O)c2)sc1C` the value was -49% (active).
For the compound `Cc1cc(=O)[nH]n1-c1cc(Cl)ccc1N`, the growth was 89.8% (inactive).
On to `COCCOC1=C(Cl)C(=O)c2ccccc2C1=O`, for which the growth is -17.3% (active).
For `Cc1nn2c(-c3nc4ccc(Cl)cc4[nH]3)c(-c3ccc(F)cc3)nc2s1` the value was 92.9% (inactive); for `Oc1ccc(Cl)cc1CNc1nc2ccccc2[nH]1`, -63.4% (active); for `CN([N-]C(=O)CC(=O)[N-]N(C)C(=S)c1ccccc1)C(=S)c1ccccc1.[Cu+2]`, -92.9% (active).
For `COc1ccc(-c2nc3sc(C)nn3c2-c2nc3cc(C)c(C)cc3[nH]2)cc1` the value was 100% (inactive); for `FC(F)(F)c1cc(CNc2ncc(Br)c(Cl)n2)cc(C(F)(F)F)c1`, 96.4% (inactive).
The value for `O=C1C(OCCOc2ccccc2)=C(OCCOc2ccccc2)C(=O)c2ccccc21` was 14.8% (inactive).
`COc1cccc(Nc2nc(NCCO)c3ccccc3n2)c1`: the growth was 95.8% (inactive).
For `CC(=O)Nc1ccc(Sc2ccc([N+](=O)[O-])o2)cc1` the value was -43.4% (active); for `CN1CCc2c(c3ccccc3c3ccccc23)C1`, 37.6% (inactive).
The value for `CC(C)OC1=C(Cl)C(=O)c2ccccc2C1=O` was 89.6% (inactive); that for `CCOC(=O)C(CC(c1ccccc1)N1CCCCC1)[N+](=O)[O-]` (configuration not stated) was 89% (inactive); that for `Cc1ccc2nc(NC(=O)CSC(=S)N3CCN(C)CC3)sc2c1` was 89.8% (inactive).
For `CCCOC(=O)c1ccc2c(c1)[N+](=O)C(C(=O)c1ccccc1)=C(C(F)(F)F)[N+]2=O` the value was -94.2% (active).
